test: qHTS profiling of the MIPE4 collection as inhibitors of Plasmodium falciparum (DD2) proliferation (Rep 2) (AID 743346); settings: P. falciparum Dd2 in erythrocytes, SYBR Green DNA, 72 h; at 28.5 µM unless noted
From the text: Plasmodium falciparum is a virulent malarial parasite that kills 1-2 million people worldwide each year. Transmitted by mosquitoes, the sporozoite form of the parasite enters the blood stream to infect hepatocytes, where they become merozoites that infect red blood cells (erythrocytes). Within erythrocytes, merozoites begin a […] cycle of growth and division, after which the parasite is released to infect new red blood cells. Gametocytes, which form within erythrocytes as well, circulate in the bloodstream and are ingested by the mosquito, thereby completing the life cycle. To profile malarial isolates for differential chemical responses and to identify inhibitors of malarial growth, an assay that measures P. falciparum growth and replication within erythrocytes was employed. This assay uses a DNA binding fluorescent dye (SYBR Green) to detect parasite DNA following cell lysis. Because mature erythrocytes lack DNA, only Plasmodium-derived DNA is detected.
The SYBR Green viability assay was adapted from a method described previously (Plouffe et al., 2008). For screening 3 ul culture medium was dispensed into 1536 well black clear bottom plates (Aurora Biotechnologies) using a Multidrop Combi (Thermo Fisher Scientific Inc.), 23 nL compounds in DMSO were added by a pin tool (Kalypsys), and 5 ul of erythrocytes infected with P. falciparum (0.3% parasitemia, 2.5% hematocrit final concentration) were added. The plates were incubated at 37 C in a humidified incubator in 5% CO2 for 72 h, and 2 ul lysis buffer (20 mM Tris HCl, 10 mM EDTA, 0.16% saponin, 1.6% triton X, 10X SYBR Green I supplied as 10,000X […] by Invitrogen) was added to each well. The plates were mixed for 25 sec with gentle shaking and incubated overnight at room temperature in the dark. The following morning, fluorescence intensity at 485(14) nm excitation and 535(25) nm emission wavelengths was measured on an EnVision (Perkin Elmer) plate reader. Plate reads were normalized relative to the control inhibitor (0.29 uM artemisinin) and vehicle (DMSO) wells present on each plate and then corrected by an algorithm using vehicle-only control plates at the beginning and end of the compound plate stack.

| SMILES | parasite growth, % of control (lower = inhibition) |
| --- | --- |
| Cn1cc(C[C@@H](N)C(=O)O)c2ccccc21 | 107% [at 9.64 µM] |
| COc1cccc2c1C(=O)c1c(O)c3c(c(O)c1C2=O)C[C@@](O)(C(C)=O)C[C@H]3O[C@H]1C[C@H](N)[C@H](O)[C@H](C)O1 | 6.6% |
| OC[C@@H](O)[C@@H](O)[C@H](O)[C@@H](O)CO | 92% |
| COc1cc(CCc2cc(NC(=O)c3ccc(N4C[C@@H](C)N[C@@H](C)C4)cc3)n[nH]2)cc(OC)c1 | 43.7% |
| COc1ccnc2[nH]cc(C(=O)C(=O)N3CCN(C(=O)c4ccccc4)C[C@@H]3C)c12 | 86.4% |
| CC(C)(O)[C@H]1CC[C@@](C)([C@H]2[C@@H](O)C[C@@]3(C)[C@@H]4C[C@H](O[C@@H]5O[C@H](CO)[C@@H](O)[C@H](O)[C@@H]5O)[C@H]5C(C)(C)[C@@H](O[C@@H]6OC[C@@H](O)[C@H](O)[C@@H]6O)CC[C@@]56C[C@@]46CC[C@]23C)O1 | 89.1% |
| CS(=O)(=O)N1CCc2c(-c3cnc(N)nc3)nc(N3CCOCC3)nc21 | 6.07% |
| CCOC(=O)[C@@H](N)Cc1ccc(-c2cc(O[C@H](c3ccc(Cl)cc3-n3ccc(C)n3)C(F)(F)F)nc(N)n2)cc1 | 43.9% |
| COc1cc(O)c2c(c1)C1OC1C[C@H](O)[C@H](O)C(=O)C=CC[C@H](C)OC2=O (stereo not given in full) | 6.84% |
| C=C1C(=O)O[C@H]2[C@@H]1CCC(C)=CCC[C@@]1(C)O[C@@H]21 | 37.7% |
| CN1C(C(=O)Nc2ccccn2)=C(O)c2sc(Cl)cc2S1(=O)=O | 50.9% |
| CCc1ccc(C(=O)Nc2cc(CN3CCN(C)CC3)cc(C(F)(F)F)c2)cc1C#Cc1cnc2ccnn2c1 | 10.5% |
| OCC(O)C(O)C(O)CO (stereo not given) | 114% |
| CC(=O)O[C@H]1C[C@@H]2CC[C@H]3[C@H]4C[C@H]([N+]5(C)CCCCC5)[C@@H](OC(C)=O)[C@@]4(C)CC[C@@H]3[C@@]2(C)C[C@H]1N1CCCCC1 | 37.1% |
| O=C(O)CCCCC(CCSCc1ccccc1)SCc1ccccc1 (stereo not given) | 61.5% |
| CCC(C(=O)O)C1CCC(C)C(C(C)C(O)C(C)C(=O)C(CC)C2OC3(C=CC(O)[C@@]4(CC[C@](C)(C5CC[C@@](O)(CC)C(C)O5)O4)O3)C(C)CC2C)O1 (stereo not given in full) | 7.13% |
| CC(C)N(CC[C@H](c1ccccc1)c1cc(CO)ccc1O)C(C)C | 26.5% |
| O=c1ccn([C@@H]2O[C@H](CO)[C@H](O)[C@@H]2F)c(=O)[nH]1 | 107% |
| O=C(C=CC#Cc1cccc(NS(=O)(=O)c2ccccc2)c1)NO | 8.22% |
| C[C@H]1C[C@H]2[C@@H]3CCC4=CC(=O)C=C[C@]4(C)[C@@H]3C(=O)C[C@]2(C)[C@@]1(O)C(=O)CO | 81.9% |

| SMILES | parasite growth, % of control (lower = inhibition) |
| --- | --- |
| CCCc1nc(C(C)(C)O)c(C(=O)O)n1Cc1ccc(-c2ccccc2-c2nn[nH]n2)cc1 | 84.2% |
| Cn1cc(C2=C(c3c4n(c5ccccc35)CCC(CN)C4)C(=O)NC2=O)c2ccccc21 (stereo not given) | 11% |
| COc1ccc(S(=O)(=O)Nc2cccnc2Nc2ccc(O)cc2)cc1 | 85.5% |
| CC1(C)O[C@@H]2C[C@H]3[C@@H]4CCC5=CC(=O)C=C[C@]5(C)[C@@H]4[C@@H](O)C[C@]3(C)[C@]2(C(=O)CO)O1 | 7.43% |
| COc1cc(C(C)C)c(Oc2cnc(NC(CO)CO)nc2N)cc1I | 60.9% |
| C[C@@H](Cc1cc2c(c(C(N)=O)c1)N(CCCO)CC2)NCCOc1ccccc1OCC(F)(F)F | 58.3% |
| N[C@H]1CN(c2c(F)cc3c(=O)c(C(=O)O)cn(C4C[C@@H]4F)c3c2Cl)CC12CC2 (stereo not given in full) | 27.8% |
| Cc1ccc([N+](=O)[O-])cc1S(=O)(=O)N(C)N=Cc1cnc2ccc(Br)cn12 | 20.1% |
| NS(=O)(=O)OC[C@@H]1C[C@@H](n2ccc3c(N[C@H]4CCc5ccccc54)ncnc32)C[C@H]1O | 46.9% |
| CCc1cnn2c(NCc3ccc[n+]([O-])c3)cc(N3CCCC[C@@H]3CCO)nc12 | 12.6% |
| C=CC1=C(C(=O)O)N2C(=O)[C@@H](NC(=O)C(=NO)c3csc(N)n3)[C@H]2SC1 | 103% |
| N#Cc1ccc(COC[C@H]2O[C@@H](n3c(NCc4ccc(Cl)c(Cl)c4)nc4c(N)ncnc43)[C@@H](O)[C@@H]2O)cc1 | 23.2% |
| COc1cc2c(cc1OC)[C@@H]1C(=O)c3ccc4c(c3O[C@@H]1CO2)C=CC(C)(C)O4 | 39.7% |
| C=C(C)[C@@H]1CC[C@]2(C)CC[C@]3(C)[C@H](CC[C@@H]4[C@@]5(C)CC[C@H](O)C(C)(C)[C@H]5CC[C@]43C)[C@@H]12 | 73.8% |
| CCCCC(=O)O[C@]1(C(=O)CO)[C@@H](C)C[C@H]2[C@@H]3CCC4=CC(=O)C=C[C@]4(C)[C@@]3(F)[C@@H](O)C[C@@]21C | 54.9% |
| Cc1cc(C(=O)NOCCO)c(Nc2ccc(I)cc2F)n(C)c1=O | 84.7% |
| CCCCOc1ccc(C(=O)Nc2ccc(F)cc2F)cc1 | 174% |
| O=C(Nc1ccc(Oc2ccnc3[nH]ccc23)c(F)c1)c1cccn(-c2ccc(F)cc2)c1=O | 29.2% |
| CN[C@H]1[C@@H](O)[C@@H]2O[C@@H]3O[C@H](C)CC(=O)[C@]3(O)O[C@@H]2[C@@H](NC)[C@H]1O | 19.2% |
| CCNC(=O)Nc1ccc(-c2nc3c(c(N4CCOC[C@H]4C)n2)CCN(C2COC2)C3)cc1 | 49% |

— PubChem BioAssay (NCATS)
